# ± gives the standard deviation of the averaged measurements.
# What was measured:
# Test in all cases: promoter activity interaction Z-score (Lux/OD deviation from empty-vector control); higher = stronger promoter induction by the compound
# [1] = system: E. coli BW25113 acrABp lux reporter
# Procedure, shortened: (§1)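 OD600 and luminescence of E. coli BW25113 reporter cultures (40 µl LB Lennox, 384-well plates, 37°C) were measured every 30 min for 12 h. Integration ran over 0–8 h for wild type or 1–9 h for deletion strains, and wells with growth below 10% of the median were dropped. The score is the Z-transformed residual of growth-normalised luminescence fitted against a control.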
# [2] = system: E. coli BW25113 micFp lux reporter
# Procedure, shortened: as §1
# [3] = system: E. coli BW25113 ompFp lux reporter
# Procedure, shortened: as §1
# [4] = system: E. coli BW25113 robp lux reporter
# Procedure, shortened: as §1
# [5] = system: E. coli BW25113 soxSp lux reporter
# Procedure, shortened: as §1
# [6] = system: E. coli BW25113 tolCp lux reporter
# Procedure, shortened: as §1
# [7] = 19.1 µg/ml, genetic background: wild type
# [8] = 19.1 µg/ml, genetic background: ΔmarA
# [9] = 19.1 µg/ml, genetic background: Δrob
# [10] = 19.1 µg/ml, genetic background: ΔsoxS
# [11] = 38.3 µg/ml, genetic background: wild type
# [12] = 38.3 µg/ml, genetic background: ΔmarA
# [13] = 38.3 µg/ml, genetic background: Δrob
# [14] = 38.3 µg/ml, genetic background: ΔsoxS
# [15] = 76.6 µg/ml, genetic background: wild type
# [16] = 76.6 µg/ml, genetic background: ΔmarA
# [17] = 76.6 µg/ml, genetic background: Δrob
# [18] = 76.6 µg/ml, genetic background: ΔsoxS
# [19] = 153.1 µg/ml, genetic background: wild type
# [20] = 153.1 µg/ml, genetic background: ΔmarA
# [21] = 153.1 µg/ml, genetic background: Δrob
# [22] = 153.1 µg/ml, genetic background: ΔsoxS
structure (smiles),measurement,setting,value
Nc1ccc(C(=O)O)c(O)c1 [4-Aminosalicylic acid],promoter activity interaction Z-score,[1]; [7],-0.149 ± 0.057
same,promoter activity interaction Z-score,[1]; [8],-0.463 ± 0.94
same,promoter activity interaction Z-score,[1]; [9],-0.0648 ± 0.1
same,promoter activity interaction Z-score,[1]; [10],0.0906 ± 0.23
same,promoter activity interaction Z-score,[1]; [11],-0.194 ± 0.071
same,promoter activity interaction Z-score,[1]; [12],-0.226 ± 0.02
same,promoter activity interaction Z-score,[1]; [13],0.179 ± 0.24
same,promoter activity interaction Z-score,[1]; [14],0.221 ± 0.28
same,promoter activity interaction Z-score,[1]; [15],-0.276 ± 0.035
same,promoter activity interaction Z-score,[1]; [16],-0.0192 ± 0.31
same,promoter activity interaction Z-score,[1]; [17],-0.218 ± 0.18
same,promoter activity interaction Z-score,[1]; [18],-0.00319 ± 0.25
same,promoter activity interaction Z-score,[1]; [19],-0.212 ± 0.19
same,promoter activity interaction Z-score,[1]; [20],0.164 ± 0.025
same,promoter activity interaction Z-score,[1]; [21],0.0189 ± 0.39
same,promoter activity interaction Z-score,[1]; [22],0.952 ± 1.3
same,promoter activity interaction Z-score,[2]; [7],0.127 ± 0.069
same,promoter activity interaction Z-score,[2]; [8],0.157 ± 0.12
same,promoter activity interaction Z-score,[2]; [9],0.223 ± 0.068
same,promoter activity interaction Z-score,[2]; [10],0.335 ± 0.24
same,promoter activity interaction Z-score,[2]; [11],0.103 ± 0.31
same,promoter activity interaction Z-score,[2]; [12],0.0571 ± 0.12
same,promoter activity interaction Z-score,[2]; [13],0.346 ± 0.16
same,promoter activity interaction Z-score,[2]; [14],0.348 ± 0.31
same,promoter activity interaction Z-score,[2]; [15],0.399 ± 0.11
same,promoter activity interaction Z-score,[2]; [16],0.312 ± 0.014
same,promoter activity interaction Z-score,[2]; [17],0.842 ± 0.12
same,promoter activity interaction Z-score,[2]; [18],0.567 ± 0.32
same,promoter activity interaction Z-score,[2]; [19],0.955 ± 0.34
same,promoter activity interaction Z-score,[2]; [20],0.278 ± 0.066
same,promoter activity interaction Z-score,[2]; [21],1.89 ± 0.16
same,promoter activity interaction Z-score,[2]; [22],2.24 ± 0.04
same,promoter activity interaction Z-score,[3]; [7],-0.191 ± 0.28
same,promoter activity interaction Z-score,[3]; [8],-0.0337 ± 0.042
same,promoter activity interaction Z-score,[3]; [9],0.485 ± 0.12
same,promoter activity interaction Z-score,[3]; [10],0.498 ± 0.63
same,promoter activity interaction Z-score,[3]; [11],-0.538 ± 0.33
same,promoter activity interaction Z-score,[3]; [12],0.43 ± 0.48
same,promoter activity interaction Z-score,[3]; [13],0.92 ± 0.71
same,promoter activity interaction Z-score,[3]; [14],0.203 ± 0.35
same,promoter activity interaction Z-score,[3]; [15],-0.751 ± 0.39
same,promoter activity interaction Z-score,[3]; [16],-0.414 ± 0.39
same,promoter activity interaction Z-score,[3]; [17],-0.49 ± 0.65
same,promoter activity interaction Z-score,[3]; [18],-0.5 ± 0.67
same,promoter activity interaction Z-score,[3]; [19],-0.516 ± 0.52
same,promoter activity interaction Z-score,[3]; [20],0.0436 ± 0.35
same,promoter activity interaction Z-score,[3]; [21],0.0977 ± 1
same,promoter activity interaction Z-score,[3]; [22],0.625 ± 1.1
same,promoter activity interaction Z-score,[4]; [7],-0.222 ± 0.014
same,promoter activity interaction Z-score,[4]; [8],-0.199 ± 0.69
same,promoter activity interaction Z-score,[4]; [9],-0.314 ± 0.28
same,promoter activity interaction Z-score,[4]; [10],-0.201 ± 0.76
same,promoter activity interaction Z-score,[4]; [11],-0.158 ± 0.15
same,promoter activity interaction Z-score,[4]; [12],0.308 ± 0.07
same,promoter activity interaction Z-score,[4]; [13],0.333 ± 0.35
same,promoter activity interaction Z-score,[4]; [14],0.11 ± 0.31
same,promoter activity interaction Z-score,[4]; [15],-0.0528 ± 0.63
same,promoter activity interaction Z-score,[4]; [16],-0.845 ± 0.11
same,promoter activity interaction Z-score,[4]; [17],-0.29 ± 0.49
same,promoter activity interaction Z-score,[4]; [18],-0.381 ± 0.64
same,promoter activity interaction Z-score,[4]; [19],-0.356 ± 0.24
same,promoter activity interaction Z-score,[4]; [20],0.439 ± 0.5
same,promoter activity interaction Z-score,[4]; [21],-0.252 ± 0.99
same,promoter activity interaction Z-score,[4]; [22],0.0401 ± 0.42
same,promoter activity interaction Z-score,[5]; [7],0.0858 ± 0.3
same,promoter activity interaction Z-score,[5]; [8],0.563 ± 0.097
same,promoter activity interaction Z-score,[5]; [9],0.674 ± 0.079
same,promoter activity interaction Z-score,[5]; [10],0.458 ± 0.71
same,promoter activity interaction Z-score,[5]; [11],-0.0504 ± 0.074
same,promoter activity interaction Z-score,[5]; [12],0.547 ± 0.088
same,promoter activity interaction Z-score,[5]; [13],0.688 ± 0.15
same,promoter activity interaction Z-score,[5]; [14],0.377 ± 0.54
same,promoter activity interaction Z-score,[5]; [15],0.102 ± 0.028
same,promoter activity interaction Z-score,[5]; [16],0.199 ± 0.076
same,promoter activity interaction Z-score,[5]; [17],0.581 ± 0.14
same,promoter activity interaction Z-score,[5]; [18],0.29 ± 0.88
same,promoter activity interaction Z-score,[5]; [19],-0.173 ± 0.12
same,promoter activity interaction Z-score,[5]; [20],0.349 ± 0.045
same,promoter activity interaction Z-score,[5]; [21],0.403 ± 0.16
same,promoter activity interaction Z-score,[5]; [22],0.259 ± 0.95
same,promoter activity interaction Z-score,[6]; [7],-0.487 ± 1.9
same,promoter activity interaction Z-score,[6]; [8],-1.05 ± 0.26
same,promoter activity interaction Z-score,[6]; [9],1.71 ± 2
same,promoter activity interaction Z-score,[6]; [10],-0.0483 ± 0.2
same,promoter activity interaction Z-score,[6]; [11],-0.154 ± 1.3
same,promoter activity interaction Z-score,[6]; [12],-0.0748 ± 0.1
same,promoter activity interaction Z-score,[6]; [13],0.149 ± 0.17
same,promoter activity interaction Z-score,[6]; [14],0.687 ± 1.6
same,promoter activity interaction Z-score,[6]; [15],-0.119 ± 0.018
same,promoter activity interaction Z-score,[6]; [16],-0.241 ± 0.77
same,promoter activity interaction Z-score,[6]; [17],1.64 ± 0.41
same,promoter activity interaction Z-score,[6]; [18],-0.423 ± 0.15
same,promoter activity interaction Z-score,[6]; [19],0.606 ± 0.32
same,promoter activity interaction Z-score,[6]; [20],0.0837 ± 0.18
same,promoter activity interaction Z-score,[6]; [21],0.207 ± 0.77
same,promoter activity interaction Z-score,[6]; [22],1.76 ± 0.4

# Source: the supplement of paper PMC12282887
